Laboratory results reported in PubChem BioAssay AID1159580 (chemical genetic matrix, 2015).
The whole screen tested about 5,500 compounds, of which about 2,000 (36%) were called active. About 18% were inconclusive and are not listed. Cut-off read from the data, not from the text of the source: active = normalized growth mostly below about 0.91 (no sharp cut-off); inconclusive = no clear call, values can overlap the other calls; inactive = mostly above about 0.92. Some of the results follow.

Test: chemical genetic growth profiling, strain panel (AID 1159580);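 note: tested at 20 µM; growth read once vehicle control cultures reached saturation at 30 °C; 1 = growth at the plate median or of vehicle wells; lower values mean less growth of the strain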
Settings: growth OD

Measured: normalized growth

CS(=O)(=O)c1ccc([C@@H](O)[C@@H](CO)NC(=O)C(Cl)Cl)cc1
inactive: S. cerevisiae deletion strains, locus YKL009W, strain mrt4, stronger effect = lower value 0.977 | S. cerevisiae deletion strains, locus YKL068W, stronger effect = lower value 0.978 | S. cerevisiae deletion strains, locus YKL085W, strain MDH1 (second series), stronger effect = lower value 0.988 | S. cerevisiae deletion strains, locus YKL085W, strain MDH1, stronger effect = lower value 0.988 | S. cerevisiae deletion strains, locus YKL160W, strain elf1, stronger effect = lower value 1.02 | S. cerevisiae deletion strains, locus YKL190W, strain CNB1, stronger effect = lower value 0.991 | S. cerevisiae deletion strains, locus YKR001C, strain vps1, stronger effect = lower value 0.99 | S. cerevisiae deletion strains, locus YKR026C, strain gcn3, stronger effect = lower value 1.03 | S. cerevisiae deletion strains, locus YKR091W, strain srl3, stronger effect = lower value 1.01 | S. cerevisiae deletion strains, locus YLL001W, strain dnm1, stronger effect = lower value 1 | S. cerevisiae deletion strains, locus YLL026W, stronger effect = lower value 1.02 | S. cerevisiae deletion strains, locus YLL041C, strain sdh2, stronger effect = lower value 1.02 | S. cerevisiae deletion strains, locus YLR027C, strain aat2, stronger effect = lower value 1.01 | S. cerevisiae deletion strains, locus YLR039C, strain RIC1, stronger effect = lower value 0.947 | S. cerevisiae deletion strains, locus YLR058C, strain SHM2, stronger effect = lower value 0.965 | S. cerevisiae deletion strains, locus YLR102C, strain apc9, stronger effect = lower value 0.978 | S. cerevisiae deletion strains, locus YLR113W, strain HOG1, stronger effect = lower value 0.998 | S. cerevisiae deletion strains, locus YLR221C, strain rsa3, stronger effect = lower value 1.01 | S. cerevisiae deletion strains, locus YLR258W, strain gsy2, stronger effect = lower value 1.02 | S. cerevisiae deletion strains, locus YLR262C, strain YPT6 (second series), stronger effect = lower value 1.03 | S. cerevisiae deletion strains, locus YLR262C, strain YPT6, stronger effect = lower value 0.849 | S. cerevisiae deletion strains, locus YLR268W, strain sec22, stronger effect = lower value 0.983 | S. cerevisiae deletion strains, locus YLR320W, strain mms22, stronger effect = lower value 0.991 | S. cerevisiae deletion strains, locus YLR330W, strain CHS5, stronger effect = lower value 0.982 | S. cerevisiae deletion strains, locus YLR342W, strain FKS1 (second series), stronger effect = lower value 1.01 | S. cerevisiae deletion strains, locus YLR342W, strain FKS1, stronger effect = lower value 1.01 | S. cerevisiae deletion strains, locus YLR357W, strain rsc2, stronger effect = lower value 1 | S. cerevisiae deletion strains, locus YLR370C, strain arc18, stronger effect = lower value 1.03 | S. cerevisiae deletion strains, locus YLR371W, strain rom2, stronger effect = lower value 0.993 | S. cerevisiae deletion strains, locus YLR384C, strain iki3, stronger effect = lower value 1.02 | S. cerevisiae deletion strains, locus YLR418C, strain cdc73, stronger effect = lower value 0.98 | S. cerevisiae deletion strains, locus YML016C, strain PPZ1, stronger effect = lower value 0.981 | S. cerevisiae deletion strains, locus YML032C, strain rad52, stronger effect = lower value 1 | S. cerevisiae deletion strains, locus YML120C, strain ndi1, stronger effect = lower value 1.05 | S. cerevisiae deletion strains, locus YML124C, strain tub3, stronger effect = lower value 0.993 | S. cerevisiae deletion strains, locus YMR058W, strain fet3, stronger effect = lower value 1.03 | S. cerevisiae deletion strains, locus YMR078C, strain ctf18, stronger effect = lower value 0.975 | S. cerevisiae deletion strains, locus YMR125W, strain sto1, stronger effect = lower value 1.04 | S. cerevisiae deletion strains, locus YMR129W, stronger effect = lower value 1.02 | S. cerevisiae deletion strains, locus YMR205C, strain PFK2, stronger effect = lower value 1.01 | S. cerevisiae deletion strains, locus YMR223W, strain ubp8, stronger effect = lower value 1.02 | S. cerevisiae deletion strains, locus YMR231W, strain pep5, stronger effect = lower value 1.03 | S. cerevisiae deletion strains, locus YMR263W, strain SAP30, stronger effect = lower value 0.984 | S. cerevisiae deletion strains, locus YMR307W, strain GAS1, stronger effect = lower value 1.06 | S. cerevisiae deletion strains, locus YNL067W, strain RPL9B, stronger effect = lower value 0.973 | S. cerevisiae deletion strains, locus YNL071W, strain lat1, stronger effect = lower value 1.03 | S. cerevisiae deletion strains, locus YNL128W, strain TEP1, stronger effect = lower value 0.975 | S. cerevisiae deletion strains, locus YNL153C, strain GIM3, stronger effect = lower value 0.981 | S. cerevisiae deletion strains, locus YNL183C, strain NPR1, stronger effect = lower value 0.959 | S. cerevisiae deletion strains, locus YNL209W, strain ssb2, stronger effect = lower value 1.04 | S. cerevisiae deletion strains, locus YNL233W, strain BNI4, stronger effect = lower value 0.99 | S. cerevisiae deletion strains, locus YNL248C, strain rpa49, stronger effect = lower value 1.07 | S. cerevisiae deletion strains, locus YNL250W, strain rad50, stronger effect = lower value 0.981 | S. cerevisiae deletion strains, locus YNL271C, strain bni1, stronger effect = lower value 0.995 | S. cerevisiae deletion strains, locus YNL298W, strain CLA4, stronger effect = lower value 0.988 | S. cerevisiae deletion strains, locus YNL307C, strain MCK1, stronger effect = lower value 0.985 | S. cerevisiae deletion strains, locus YNL322C, strain KRE1 (second series), stronger effect = lower value 1.02 | S. cerevisiae deletion strains, locus YNL322C, strain KRE1, stronger effect = lower value 0.983 | S. cerevisiae deletion strains, locus YNR049C, strain mso1, stronger effect = lower value 1 | S. cerevisiae deletion strains, locus YNR052C, strain pop2, stronger effect = lower value 0.993 | S. cerevisiae deletion strains, locus YOL006C, strain TOP1, stronger effect = lower value 0.889 | S. cerevisiae deletion strains, locus YOL012C, strain htz1 1.83 | S. cerevisiae deletion strains, locus YOL147C, strain pex11, stronger effect = lower value 0.99 | S. cerevisiae deletion strains, locus YOR001W, strain rrp6, stronger effect = lower value 1.03 | S. cerevisiae deletion strains, locus YOR061W, strain CKA2, stronger effect = lower value 0.944 | S. cerevisiae deletion strains, locus YOR069W, strain VPS5, stronger effect = lower value 0.991 | S. cerevisiae deletion strains, locus YOR070C, strain gyp1, stronger effect = lower value 1.03 | S. cerevisiae deletion strains, locus YOR080W, strain dia2, stronger effect = lower value 1.02 | S. cerevisiae deletion strains, locus YOR083W, strain WHI5, stronger effect = lower value 0.98 | S. cerevisiae deletion strains, locus YOR106W, strain vam3, stronger effect = lower value 1.05 | S. cerevisiae deletion strains, locus YOR136W, strain idh2, stronger effect = lower value 0.992 | S. cerevisiae deletion strains, locus YOR144C, strain elg1, stronger effect = lower value 0.983 | S. cerevisiae deletion strains, locus YOR184W, strain ser1, stronger effect = lower value 1.03 | S. cerevisiae deletion strains, locus YOR231W, strain MKK1, stronger effect = lower value 0.967 | S. cerevisiae deletion strains, locus YOR265W, strain rbl2, stronger effect = lower value 1.03 | S. cerevisiae deletion strains, locus YOR270C, strain vph1, stronger effect = lower value 1.12 | S. cerevisiae deletion strains, locus YOR290C, strain snf2, stronger effect = lower value 1.04 | S. cerevisiae deletion strains, locus YOR316C, strain cot1, stronger effect = lower value 0.975 | S. cerevisiae deletion strains, locus YPL051W, strain arl3, stronger effect = lower value 1.02 | S. cerevisiae deletion strains, locus YPL055C, strain LGE1, stronger effect = lower value 0.984 | S. cerevisiae deletion strains, locus YPL078C, strain atp4, stronger effect = lower value 1.04 | S. cerevisiae deletion strains, locus YPL106C, strain sse1, stronger effect = lower value 1.01 | S. cerevisiae deletion strains, locus YPL240C, strain hsp82, stronger effect = lower value 1.02 | S. cerevisiae deletion strains, locus YPL241C, strain CIN2, stronger effect = lower value 0.968 | S. cerevisiae deletion strains, locus YPL256C, strain CLN2, stronger effect = lower value 0.995 | S. cerevisiae deletion strains, locus YPR119W, strain clb2, stronger effect = lower value 1 | S. cerevisiae deletion strains, locus YPR141C, strain kar3, stronger effect = lower value 0.971 | S. cerevisiae deletion strains, locus YPR163C, strain tif3, stronger effect = lower value 1 | S. cerevisiae deletion strains, locus YPR167C, strain met16, stronger effect = lower value 0.975 | S. cerevisiae deletion strains, strain wtn01, stronger effect = lower value 0.984 | S. cerevisiae strains, strain wild type, stronger effect = lower value 0.963
